Source: PubChem BioAssay (The Scripps Research Institute Molecular Screening Center)
FBW7 act – activators of human E3 ligase FBW7; normalized activity (activation), % at 26.1 µM; 650,000 compounds, 0.13% hits; Q969H0; AlphaScreen FBW7–phospho-cyclin E peptide binding, activator screen; in the data active means normalized activity above about 1.9%;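 further: purified mutant Fbw7 with reduced substrate affinity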
GPR151 activ – activates the human receptor GPR151; 650,000 compounds, 1% hits; activation, % at 11.2 µM; PathHunter beta-arrestin GPR151 cells, luminescence; Q8TDV0; in the data active means activation above about 4.9%;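 further: 0% = median of compound wells and 100% = cells with positive control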
Target sequence (Q8TDV0 whole entry, looked up): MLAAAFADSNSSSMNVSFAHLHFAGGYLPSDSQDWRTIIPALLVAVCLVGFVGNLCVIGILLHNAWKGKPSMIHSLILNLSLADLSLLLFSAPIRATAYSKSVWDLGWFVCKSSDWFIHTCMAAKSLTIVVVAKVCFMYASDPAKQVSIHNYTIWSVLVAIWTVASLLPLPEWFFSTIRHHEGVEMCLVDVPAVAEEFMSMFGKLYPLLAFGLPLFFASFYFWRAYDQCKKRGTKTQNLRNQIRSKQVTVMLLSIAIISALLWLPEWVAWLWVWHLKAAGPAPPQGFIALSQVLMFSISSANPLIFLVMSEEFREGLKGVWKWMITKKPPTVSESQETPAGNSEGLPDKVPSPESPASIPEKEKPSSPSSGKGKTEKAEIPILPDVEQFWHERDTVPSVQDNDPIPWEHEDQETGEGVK
TEAD-YAP block – TEAD-YAP interaction inhibition. HEK-TIYL cells, TEAD-Gal4/YAP UAS-luciferase luminescence. inhibition, % at 9.12 µM. 640,000 compounds, 1.4% hits. AID 1259422; in the data active means inhibition above about 32%;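 further: 0% = median of test compound wells and 100% = reference inhibitor wells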
MITF inh – human MITF inhibition, primary screen | inhibition, % at 2.6 µM | 650,000 compounds, 0.91% hits | AlphaScreen MITF homodimerization, bead proximity signal | O75030; in the data active means inhibition above about 50%;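 further: 0% = vehicle wells with protein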
* marks the source's active call; other numbers are inactive results. A selection: hits, their analogues and other compounds. The true share with any hit is near 3.4%.

Screening N#C/C(=C\c1ccccc1)c1nn(CCO)c(N)c1C#N returned FBW7 act 0, GPR151 activ 2, TEAD-YAP block -17 and MITF inh 16.
Screening CCOC(=O)c1ccc(NC(=O)c2ccc(NS(=O)(=O)c3ccccc3)cc2)cc1 returned FBW7 act 0, GPR151 activ 0, TEAD-YAP block 5 and MITF inh 1.
For COc1ccc(C(=O)Oc2ccc(NC(=O)Cc3nn(C)c(=O)c4ccccc34)cc2)cc1 the results were FBW7 act 0, GPR151 activ 0, TEAD-YAP block -4 and MITF inh -7.
CCC(CO)Nc1ccc2ncc(-c3ccc(C(C)=O)s3)n2n1 (stereo unspecified) was read as FBW7 act 0, GPR151 activ -1, TEAD-YAP block 47* and MITF inh 19.
Screening CCOC(=O)c1ccccc1NC(=O)C(C)N(c1ccc(OCC)cc1)S(C)(=O)=O (stereo unspecified) returned FBW7 act 0, GPR151 activ -1, TEAD-YAP block 57* and MITF inh -8.
For CCOc1cc(C(=O)N/N=C/c2ccc(O)cc2O)cc(OCC)c1OCC the results were FBW7 act -1, GPR151 activ 2, TEAD-YAP block 72* and MITF inh 10.
Screening CCCCN(C)CCCNC(=O)C1CCC(=O)N1C1CCCCC1 (stereo unspecified) returned FBW7 act 0, GPR151 activ 0, TEAD-YAP block -2 and MITF inh -2.
Screening CC1CCCC(C)N1C(=O)c1ccccc1NS(=O)(=O)c1cccc([N+](=O)[O-])c1 (stereo unspecified) returned FBW7 act 0, GPR151 activ -1, TEAD-YAP block 1 and MITF inh 9.
CCOc1ccccc1C(=O)N/N=C/c1cccc(OC)c1O was read as FBW7 act 0, GPR151 activ -2, TEAD-YAP block -2 and MITF inh 13.
For COc1cc(C2C3=C(CC(C)(C)CC3=O)Nc3c2ccc2ccccc32)cc(Br)c1O (stereo unspecified) the results were FBW7 act 0, GPR151 activ 1, TEAD-YAP block 60* and MITF inh -3.
CC1(C)CCN2CCC(C)(C)c3c(O)ccc1c32 was read as FBW7 act 0, GPR151 activ 0, TEAD-YAP block 38* and MITF inh 23.
For CCOC(=O)c1c(NC(=O)COc2ccc(CC)cc2)sc2c1CCC2 the results were FBW7 act 1, GPR151 activ 0, TEAD-YAP block -8 and MITF inh 2.
Screening O=C(c1ccc2c(=O)n(-c3ccccc3)c(=S)[nH]c2c1)N1CCCCC1 returned FBW7 act 0, GPR151 activ 0, TEAD-YAP block 43* and MITF inh 9.
COc1cc(Nc2nccc(Nc3ccc(N4CCOCC4)cc3)n2)cc(OC)c1OC was read as FBW7 act 0, GPR151 activ 0, TEAD-YAP block 44* and MITF inh 18.
For O=C(Nc1ccc2c(c1)OC(F)(F)O2)c1ccc(Cl)c([N+](=O)[O-])c1 the results were FBW7 act 0, GPR151 activ 0, TEAD-YAP block 34* and MITF inh 10.
Screening COc1cccc(CN2CCN(Cc3ccco3)CC2)c1OC returned FBW7 act 0, GPR151 activ -2, TEAD-YAP block -7 and MITF inh 42.
`Cc1ccc2ccc(C(Nc3ccccn3)c3cccc(O)c3)c(O)c2n1` (stereo unspecified) gave FBW7 act 0, GPR151 activ 0, TEAD-YAP block 8 and MITF inh 3.
CCn1nc(CCC(=O)O)c2ccccc2c1=O was read as FBW7 act 0, GPR151 activ -1, TEAD-YAP block 2 and MITF inh -9.
Screening COc1ccc2nc(NC(=O)c3nn(C)cc3C)sc2c1 returned FBW7 act 3.6*, GPR151 activ -9, TEAD-YAP block -19 and MITF inh -3.
O=C(/C=C/c1ccccc1)N1CCCc2ccccc21 was read as FBW7 act 0, GPR151 activ 2, TEAD-YAP block -27 and MITF inh 3.
`FC(F)(F)C1=Nc2cc(Cl)c(Cl)cc2N=C(c2cccs2)C1` gave FBW7 act 0, GPR151 activ 0, TEAD-YAP block 37* and MITF inh -6.
`COc1ccc(-c2cc(N3CCN(C/C=C/c4ccccc4)CC3)ncn2)cc1` gave FBW7 act 0, GPR151 activ 1, TEAD-YAP block 35* and MITF inh -9.
